Assay results from PubChem BioAssay AID1159580 (chemical genetic matrix, 2015).
Screen size: about 5,500 compounds; about 2,000 (36%) were called active. Another 18% or so got no clear call; they are omitted. No stated cut-off is given here; in the data, active means normalized growth mostly below about 0.91 (no sharp cut-off); inconclusive means no clear call, values can overlap the other calls; inactive means mostly above about 0.92. This is one part of the list.

Assay: chemical genetic growth profiling, strain panel (AID 1159580);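 further: tested at 20 µM; growth read once vehicle control cultures reached saturation at 30 °C; 1 = growth at the plate median or of vehicle wells; lower values mean less growth of the strain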
Details: growth OD

Measured: normalized growth

CC1O[C@@H](Oc2c(-c3ccc(O)c(O)c3)oc3cc(O)cc(O)c3c2=O)[C@H](O)[C@H](O)[C@H]1O (some centres not stated)
inactive: S. cerevisiae deletion strains, locus YJR075W, strain HOC1, hits give low values 0.996 | S. cerevisiae deletion strains, locus YKL009W, strain mrt4, hits give low values 1.11 | S. cerevisiae deletion strains, locus YKL068W, hits give low values 0.972 | S. cerevisiae deletion strains, locus YKL085W, strain MDH1 (second series), hits give low values 1.03 | S. cerevisiae deletion strains, locus YKL085W, strain MDH1, hits give low values 1.03 | S. cerevisiae deletion strains, locus YKL160W, strain elf1, hits give low values 0.994 | S. cerevisiae deletion strains, locus YKL190W, strain CNB1, hits give low values 0.998 | S. cerevisiae deletion strains, locus YKR001C, strain vps1, hits give low values 0.989 | S. cerevisiae deletion strains, locus YKR026C, strain gcn3, hits give low values 0.983 | S. cerevisiae deletion strains, locus YKR091W, strain srl3, hits give low values 0.993 | S. cerevisiae deletion strains, locus YLL001W, strain dnm1, hits give low values 0.986 | S. cerevisiae deletion strains, locus YLL026W, hits give low values 0.996 | S. cerevisiae deletion strains, locus YLL041C, strain sdh2, hits give low values 0.997 | S. cerevisiae deletion strains, locus YLR027C, strain aat2, hits give low values 0.98 | S. cerevisiae deletion strains, locus YLR039C, strain RIC1, hits give low values 0.974 | S. cerevisiae deletion strains, locus YLR058C, strain SHM2, hits give low values 0.999 | S. cerevisiae deletion strains, locus YLR102C, strain apc9, hits give low values 0.984 | S. cerevisiae deletion strains, locus YLR113W, strain HOG1, hits give low values 0.958 | S. cerevisiae deletion strains, locus YLR221C, strain rsa3, hits give low values 0.989 | S. cerevisiae deletion strains, locus YLR258W, strain gsy2, hits give low values 1 | S. cerevisiae deletion strains, locus YLR262C, strain YPT6 (second series), hits give low values 1.01 | S. cerevisiae deletion strains, locus YLR262C, strain YPT6, hits give low values 0.992 | S. cerevisiae deletion strains, locus YLR268W, strain sec22, hits give low values 0.948 | S. cerevisiae deletion strains, locus YLR320W, strain mms22, hits give low values 0.991 | S. cerevisiae deletion strains, locus YLR330W, strain CHS5, hits give low values 0.99 | S. cerevisiae deletion strains, locus YLR342W, strain FKS1 (second series), hits give low values 1.04 | S. cerevisiae deletion strains, locus YLR342W, strain FKS1, hits give low values 0.984 | S. cerevisiae deletion strains, locus YLR357W, strain rsc2, hits give low values 0.969 | S. cerevisiae deletion strains, locus YLR370C, strain arc18, hits give low values 0.989 | S. cerevisiae deletion strains, locus YLR371W, strain rom2, hits give low values 0.992 | S. cerevisiae deletion strains, locus YLR384C, strain iki3, hits give low values 0.994 | S. cerevisiae deletion strains, locus YLR418C, strain cdc73, hits give low values 0.993 | S. cerevisiae deletion strains, locus YML016C, strain PPZ1, hits give low values 1 | S. cerevisiae deletion strains, locus YML032C, strain rad52, hits give low values 0.99 | S. cerevisiae deletion strains, locus YML120C, strain ndi1, hits give low values 1 | S. cerevisiae deletion strains, locus YML124C, strain tub3, hits give low values 0.985 | S. cerevisiae deletion strains, locus YMR058W, strain fet3, hits give low values 0.99 | S. cerevisiae deletion strains, locus YMR078C, strain ctf18, hits give low values 0.988 | S. cerevisiae deletion strains, locus YMR125W, strain sto1, hits give low values 0.981 | S. cerevisiae deletion strains, locus YMR129W, hits give low values 0.982 | S. cerevisiae deletion strains, locus YMR205C, strain PFK2, hits give low values 0.986 | S. cerevisiae deletion strains, locus YMR223W, strain ubp8, hits give low values 1.03 | S. cerevisiae deletion strains, locus YMR231W, strain pep5, hits give low values 0.974 | S. cerevisiae deletion strains, locus YMR263W, strain SAP30, hits give low values 0.992 | S. cerevisiae deletion strains, locus YMR307W, strain GAS1, hits give low values 1.1 | S. cerevisiae deletion strains, locus YNL067W, strain RPL9B, hits give low values 0.975 | S. cerevisiae deletion strains, locus YNL071W, strain lat1, hits give low values 0.992 | S. cerevisiae deletion strains, locus YNL128W, strain TEP1, hits give low values 0.986 | S. cerevisiae deletion strains, locus YNL153C, strain GIM3, hits give low values 0.991 | S. cerevisiae deletion strains, locus YNL183C, strain NPR1, hits give low values 0.919 | S. cerevisiae deletion strains, locus YNL209W, strain ssb2, hits give low values 0.984 | S. cerevisiae deletion strains, locus YNL233W, strain BNI4, hits give low values 0.985 | S. cerevisiae deletion strains, locus YNL248C, strain rpa49, hits give low values 0.989 | S. cerevisiae deletion strains, locus YNL250W, strain rad50, hits give low values 0.983 | S. cerevisiae deletion strains, locus YNL271C, strain bni1, hits give low values 0.984 | S. cerevisiae deletion strains, locus YNL298W, strain CLA4, hits give low values 0.991 | S. cerevisiae deletion strains, locus YNL307C, strain MCK1, hits give low values 0.997 | S. cerevisiae deletion strains, locus YNL322C, strain KRE1 (second series), hits give low values 0.988 | S. cerevisiae deletion strains, locus YNL322C, strain KRE1, hits give low values 0.984 | S. cerevisiae deletion strains, locus YNR049C, strain mso1, hits give low values 0.986 | S. cerevisiae deletion strains, locus YNR052C, strain pop2, hits give low values 0.98 | S. cerevisiae deletion strains, locus YOL006C, strain TOP1, hits give low values 0.955 | S. cerevisiae deletion strains, locus YOL012C, strain htz1 0.762 | S. cerevisiae deletion strains, locus YOL147C, strain pex11, hits give low values 0.997 | S. cerevisiae deletion strains, locus YOR001W, strain rrp6, hits give low values 0.992 | S. cerevisiae deletion strains, locus YOR061W, strain CKA2, hits give low values 1 | S. cerevisiae deletion strains, locus YOR069W, strain VPS5, hits give low values 1 | S. cerevisiae deletion strains, locus YOR070C, strain gyp1, hits give low values 0.986 | S. cerevisiae deletion strains, locus YOR080W, strain dia2, hits give low values 0.988 | S. cerevisiae deletion strains, locus YOR083W, strain WHI5, hits give low values 0.995 | S. cerevisiae deletion strains, locus YOR106W, strain vam3, hits give low values 1.02 | S. cerevisiae deletion strains, locus YOR136W, strain idh2, hits give low values 0.986 | S. cerevisiae deletion strains, locus YOR144C, strain elg1, hits give low values 0.982 | S. cerevisiae deletion strains, locus YOR184W, strain ser1, hits give low values 1.01 | S. cerevisiae deletion strains, locus YOR231W, strain MKK1, hits give low values 0.942 | S. cerevisiae deletion strains, locus YOR265W, strain rbl2, hits give low values 0.992 | S. cerevisiae deletion strains, locus YOR270C, strain vph1, hits give low values 1.03 | S. cerevisiae deletion strains, locus YOR290C, strain snf2, hits give low values 0.995 | S. cerevisiae deletion strains, locus YOR316C, strain cot1, hits give low values 0.983 | S. cerevisiae deletion strains, locus YPL051W, strain arl3, hits give low values 0.983 | S. cerevisiae deletion strains, locus YPL055C, strain LGE1, hits give low values 0.974 | S. cerevisiae deletion strains, locus YPL078C, strain atp4, hits give low values 0.997 | S. cerevisiae deletion strains, locus YPL106C, strain sse1, hits give low values 0.971 | S. cerevisiae deletion strains, locus YPL240C, strain hsp82, hits give low values 1 | S. cerevisiae deletion strains, locus YPL241C, strain CIN2, hits give low values 1 | S. cerevisiae deletion strains, locus YPL256C, strain CLN2, hits give low values 0.927 | S. cerevisiae deletion strains, locus YPR119W, strain clb2, hits give low values 0.996 | S. cerevisiae deletion strains, locus YPR141C, strain kar3, hits give low values 0.975 | S. cerevisiae deletion strains, locus YPR163C, strain tif3, hits give low values 0.986 | S. cerevisiae deletion strains, locus YPR167C, strain met16, hits give low values 0.982 | S. cerevisiae deletion strains, strain wtn01, hits give low values 0.982 | S. cerevisiae strains, strain wild type, hits give low values 0.997
